Measurements from the supplement of paper PMC9262897, “Low-cost anti-mycobacterial drug discovery using engineered E. coli” (Nature Communications, 2022).
Where a name gives a salt, the structure may show the parent alone. ± gives the standard deviation of the averaged measurements.

System: E. coli TESEC Mtb Alr
Test: growth (OD600 after 10 h); higher = more growth (less inhibition)
Conditions: compound 0.1 mM
Description: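 TESEC Mtb Alr E. coli, or the Alr+ wild-type control, in 384-well plates with Prestwick library compounds at 0.1 mM and 1% DMSO, across arabinose induction levels of 1E3 to 1E7 nM. Growth is read as OD600 after 10 h at 37 °C in triplicate biological replicates.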

[1] = arabinose 1000 nM, raw OD600 reference: median of DMSO wells 0.294, cell-free background 0.041
[2] = arabinose 10000 nM, raw OD600 reference: median of DMSO wells 0.264, cell-free background 0.041
[3] = arabinose 100000 nM, raw OD600 reference: median of DMSO wells 0.201, cell-free background 0.041
[4] = arabinose 1000000 nM, raw OD600 reference: median of DMSO wells 0.193, cell-free background 0.041
[5] = arabinose 10000000 nM, raw OD600 reference: median of DMSO wells 0.146, cell-free background 0.041

| Compound | growth [1] | growth [2] | growth [3] | growth [4] | growth [5] |
| --- | --- | --- | --- | --- | --- |
| C[C@]12CC[C@H]3[C@@H](CCC4=CC(=O)CC[C@@H]43)[C@@H]1CC[C@@H]2O [Nandrolone] | 0.201 ± 0.014 | 0.226 ± 0.012 | 0.118 ± 0.0031 | 0.0814 ± 0.0003 | 0.115 ± 0.0021 |
| C(#CCN1CCCC1)CN1CCCC1 [Tremorine dihydrochloride] | 0.317 ± 0.011 | 0.27 ± 0.005 | 0.239 ± 0.013 | 0.194 ± 0.0086 | 0.162 ± 0.008 |
| COc1ccc(OC)c(C(O)C(C)N)c1 (stereo not given) [Methoxamine hydrochloride] | 0.292 ± 0.0063 | 0.27 ± 0.005 | 0.212 ± 0.024 | 0.187 ± 0.003 | 0.148 ± 0.0068 |
| CC(=O)OCC(=O)[C@H]1CC[C@H]2[C@@H]3CC[C@H]4C[C@H](O)CC[C@]4(C)[C@H]3C(=O)C[C@]12C [Alfadolone acetate] | 0.196 ± 0.003 | 0.222 ± 0.0029 | 0.194 ± 0.0054 | 0.153 ± 0.0021 | 0.109 ± 0.0024 |
| CCC1=C[C@H]2CN3CCc4c([nH]c5ccccc45)[C@](C(=O)OC)(C2)[C@H]13 [Catharanthine] | 0.262 ± 0.012 | 0.259 ± 0.006 | 0.169 ± 0.013 | 0.101 ± 0.0015 | 0.144 ± 0.0052 |
| COc1ccc(CCN2CCC(Nc3nc4ccccc4n3Cc3ccc(F)cc3)CC2)cc1 [Astemizole] | 0.0406 ± 0.00056 | 0.04013 ± 0.00025 | 0.0411 ± 0.0019 | 0.04007 ± 0.00031 | 0.0404 ± 0.0002 |
| CCC(=O)O[C@H]1CC[C@H]2[C@@H]3CCC4=CC(=O)CC[C@]4(C)[C@H]3CC[C@]12C [Testosterone propionate] | 0.145 ± 0.0086 | 0.261 ± 0.0051 | 0.12 ± 0.0075 | 0.107 ± 0.0037 | 0.117 ± 0.015 |
| CN(C)C(=O)Oc1cc(OC(=O)N(C)C)cc(C(O)CNC(C)(C)C)c1 (stereo not given) [Bambuterol hydrochloride] | 0.266 ± 0.04 | 0.273 ± 0.0062 | 0.232 ± 0.02 | 0.193 ± 0.006 | 0.141 ± 0.0068 |
